# Assay outcomes: PubChem, National Center for Advancing Translational Sciences (NCATS)
# CHX counter = counter-screen for Shiga toxin inhibitors: cycloheximide protein synthesis inhibition; actives 12% (n = 300,000); max response, %; AID 2314; cell reporter, cycloheximide protein synthesis inhibition counterscreen; in the data active = max response mostly above about 13%, no sharp cut-off; inactive = mostly below about 14%; note: read at 38.3 µM for the half of the compounds with a filed dose; 0% is about no effect
# Pf growth 96h = P. falciparum growth inhibition at 96 hour, primary screen for plastid delayed-death inhibitors; P. falciparum luciferase reporter growth, 96 h; Potency, µM (doses to about 28.7 µM), for the others: at the highest dose activity change, negative = inhibition, hits mostly inhibitors; actives 6.9% (n = 320,000); AID 504834; active = well fitted inhibition curve with a large enough effect; inconclusive = small, poorly fitted or top-dose-only effect, or another doubt; inactive = no such curve, though single readings can be large or run the other way; note: potency is the fitted concentration of half-maximal effect; % is set by controls: 0 for no effect and ±100 for the full control effect
#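 Cell-based qHTS: luciferase-tagged P. falciparum in erythrocytes (2% hematocrit, 0.05% parasitemia final) incubated with compounds for 96 hours, 37 C, 5% CO2; luciferase detection reagent then added and luminescence measured.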
# NS1 function inh = blocks influenza NS1 protein function; Potency, µM (highest dose often 46.1 µM), inactives show at the top dose activity, positive = more growth; actives 0.4% (n = 270,000); AID 2326; note: potency is the fitted concentration of half-maximal effect; actives are rising curves; nearly all actives have a fitted effect of over 50% in size
#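 OD600 was taken as the measure of yeast growth restored by compound in an NS1-expressing S. cerevisiae strain. Cells had been washed out of glucose medium and diluted 1:100 into galactose -URA medium, pH 6.0.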
# SARS PLP yeast = SARS-CoV PLP inhibition in yeast. S. cerevisiae expressing SARS-CoV PLpro, growth rescue. Potency, µM (top dose mostly 32.9 µM), without a hit: at the highest dose activity, positive = growth rescue, most hits filed as activators. actives 0.19% (n = 330,000); note: potency is the fitted concentration of half-maximal effect; 0% is about no effect; nearly all actives have a fitted effect of over 55% in size
# Shiga inhibitor = blocks Shiga toxin action in Vero cells; Vero cells, Shiga toxin protein synthesis inhibition reporter; inhibition, % at 38.7 µM; actives 9.2% (n = 290,000); AID 2315; in the data active = inhibition mostly above about 28%, no sharp cut-off; inactive = mostly below about 43%; note: 0% is about no effect
# Pf growth 48h = P. falciparum growth inhibition at 48 hours (one generation); P. falciparum luciferase growth in erythrocytes, 48 h; Potency, µM (top dose mostly 28.7 µM), for inactives: top-dose activity change, negative = inhibition, actives largely listed as inhibitors; actives 5.9% (n = 310,000); active = well fitted inhibition curve with a large enough effect; inconclusive = small, poorly fitted or top-dose-only effect, or another doubt; inactive = no such curve, though single readings can be large or run the other way; note: potency is the fitted concentration of half-maximal effect; % is set by controls: 0 for no effect and ±100 for the full control effect
#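 Here the parasites carry a stable luciferase gene and grow inside erythrocytes in Albumax-based RPMI medium with compound for one erythrocytic cycle. Activity is scored as loss of luminescent signal.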
# * marks the source's active call; other numbers are inactive results; ? = inconclusive; . = no result shown; + = active, no number. A selection: hits, their analogues and other compounds. The true share with any hit is near 21%. Unless noted, calls come from the whole dose curve.
SMILES,CHX counter,Pf growth 96h,NS1 function inh,SARS PLP yeast,Shiga inhibitor,Pf growth 48h
COc1ccc(-n2c(=S)[nH]c3cc(C(=O)Nc4ccc(C)c(F)c4)ccc3c2=O)c(OC)c1,9,-17%,-2%,2%,37,-14%
COc1cc(OC)c(C(=O)O/N=C(\N)c2cccc(C)c2)cc1OC,50*,-8%,-3%,-10%,82*,?
OC(COc1ccc(CNCCc2ccc(C(F)(F)F)cc2)cc1)CN1CCCCC1 (centres undefined),-3,10%,5%,0%,-11,2.1µM*
COc1ccc2oc(=O)c(-c3csc(Nc4ccc(O)cc4)n3)cc2c1,46*,-16%,?,1%,85*,?
O=C(CN1CCN(C(C(=O)Nc2ccc(F)cc2)c2ccccc2)CC1)NC1CC1 (centres undefined),.,15µM*,.,-1%,.,?
Cc1cc(SCc2cc(=O)[nH]c3ccccc23)nc2ccccc12,-1,?,-5%,3%,-4,1.5µM*
O=C(O)CS(=O)(=O)C(c1ccccc1)c1ccccc1,.,.,-4%,.,.,.
O=c1c(C=NCCCO)c(-c2ccccc2)[nH]n1-c1nc2ccccc2s1,28*,26%,-9%,-1%,39*,6%
O=C(CSc1ncnc2c1cnn2-c1cccc(Cl)c1)NCC1CCCO1 (centres undefined),-1,-6%,2%,-5%,16,-16%
CCN(CC)S(=O)(=O)c1ccc(Cl)c(C(=O)Oc2cccc(-c3cnc4ccccc4n3)c2)c1,31*,105%,-8%,.,81*,109%
CCSc1nnc(NC(=O)C(NC(=O)c2ccc(Cl)cc2)C(C)C)s1 (centres undefined),0,2%,10%,3%,-12,5%
Cc1nn2cc(-c3cccc(Cl)c3)cnc2c1Br,14,94%,2%,17%,56*,44%
Nc1nc(SCc2ccccc2Cl)ns1,17*,4%,-9%,-23%,58*,17%
COc1cccc(-c2nnc(N)o2)c1,10*,131%,-10%,-2%,26,47%
O=C(CN(Cc1cccs1)C(=O)CN1C(=O)COc2ccccc21)NCc1ccco1,10,50%,8%,-2%,58,8%
Oc1ccc(Br)cc1CNc1cccc2cccnc12,2,9.3µM*,-115%,-26%,.,?
CCC(C)Sc1nnc(CSc2nc(C)cc(C)n2)n1C (centres undefined),9,13µM*,.,2%,2,?
COc1ccc(C(=O)/C=C/Nc2ccc(C)cn2)cc1OC,38*,24%,-32%,?,75*,281%
CCN(CC)CCN(C(=O)c1c(F)cccc1F)c1nc2cc(C)cc(C)c2s1,-3,?,.,-6%,-12,?
CCOC(=O)c1cc(-c2ccccc2)sc1NC(=O)c1ccc(OC)cc1,-1,?,-3%,-1%,-12,37%
COc1ccc2c(c1)c(C(O)CN1CCC(Cc3ccccc3)CC1)c(C)n2C (centres undefined),1,10µM*,10%,-4%,-12,13µM*
O=C(COc1ccc(F)cc1Cl)Nc1ccc(N2CCOCC2)cc1N1CCOCC1,.,?,.,-5%,.,9.3µM*
Clc1ncnc2c1oc1ccccc12,37*,?,3%,-2%,+,127%
CCOc1ccccc1Nc1nnc(SCC(=O)NC2CC2)s1,.,.,.,-1%,.,.
COc1cccc(-n2ccnc2SCC(=O)N2CCc3ccccc32)c1,-1,89%,-5%,0%,-4,-3%
SMILES,CHX counter,Pf growth 96h,NS1 function inh,SARS PLP yeast,Shiga inhibitor,Pf growth 48h
Cc1ccc(SC(C)C(=O)NC2CC2)cc1 (centres undefined),-2,10µM*,8%,-7%,-2,10µM*
Fc1ccc(OCc2nn3cnnc3s2)cc1,-2,.,5%,2%,-6,18%
CN(c1ccccc1C(=O)Nc1ccccc1-c1ccccc1)S(C)(=O)=O,-4,14%,-3%,-2%,-8,1%
COc1ccc2nc(NC(=O)CCN3C(=O)c4ccccc4C3=O)sc2c1,11,0%,0%,3%,14,11%
CC(C(=O)NC1CCCCCC1)c1ccc([N+](=O)[O-])cc1 (centres undefined),-3,8.3µM*,-15%,-1%,.,-17%
Cc1cc(C)cc(-n2c(C)cc(/C=N/NC(=O)c3cccc([N+](=O)[O-])c3C)c2C)c1,4,12µM*,16%,7%,-14,.
O=[N+]([O-])c1cccc(Nc2c([N+](=O)[O-])ccc3nonc23)c1,-3,27%,-2%,0%,-12,-15%
O=[N+]([O-])c1ccccc1/C=C/CN1CCN(Cc2ccc3c(c2)OCO3)CC1,-2,235%,1%,1%,3,?
COc1ccc(CNC(=S)NC2CCCCC2)cc1,14,?,-21%,1%,7,18%
COc1ccc(CNC(=S)N/N=C(/C)c2ccccc2)cc1,49*,-18%,-7%,-1%,84*,42%
CN(C)C(CNC(=O)c1ccc(C(F)(F)F)cc1)c1ccco1 (centres undefined),17*,35%,13%,1%,17,17%
CCn1ncc(/C=N/N=C2\CCC3C4CCc5cc(O)ccc5C4CCC23C)c1C (centres undefined),5,1.7µM*,-3%,-1%,-2,.
COC(=O)NC(NC(=S)Nc1ccccc1OC)C(Cl)(Cl)Cl (centres undefined),-1,?,19%,-12%,2,?
CCCN1CCN(C(=O)CCc2nnc3ccc(N4CCN(c5cccc(OC)c5)CC4)nn23)CC1,0,30%,2%,-3%,-4,10µM*
Cc1ccc(C(=O)Nc2cccnc2)cc1S(=O)(=O)N1CCCCCC1,26*,?,-7%,-1%,30,?
O=C(Nc1ccccc1)Nc1cccc(NC(=O)Nc2ccccc2)c1F,18*,70%,4%,-3%,47,75%
Cc1ccc(Nc2nc(N)nc(CCl)n2)c(C)c1,78*,-13%,5%,1%,106*,?
O/C(=C\c1ccc2ccccc2n1)c1ccncc1,.,131%,.,1%,.,164%
Cc1ccc(C(=O)N/C(=C\c2ccco2)C(=O)NCCN2CCCCC2)cc1C,15,1%,-2%,0%,-7,12%
COc1ccc2c(c1)-c1nc(/N=C/c3ccc(O)cc3)sc1CC2,11,4.1µM*,-28%,-73%,8,21%
COc1ccc(Oc2ccc(C(F)(F)F)cc2NC(=O)c2ccc(OC)cc2)cc1,-2,?,-5%,-2%,-9,?
CC(C)c1ccc(N(C(=O)c2snc(C(N)=O)c2N)C(C(=O)NCC2CCCO2)c2ccc(N(C)C)cc2)cc1 (centres undefined),-7,10%,19%,?,-4,?
CC(C)[C@@H](C(=O)OCC(=O)Nc1ccc2c(c1)OCO2)N1C(=O)c2ccccc2C1=O,1,13%,4%,4%,-9,.
